Data on eight compounds can be found in PubChem BioAssay (Tox21).

Structures are written as SMILES. Unmarked numbers belong to inactive results. Results filed as inconclusive are left out. Active and inactive are the calls of the source. Unless noted, calls come from the whole dose curve; as a rule, active = well fitted curve in the direction sought with a large enough effect in the repeat runs; inconclusive = weak or mixed curves; inactive = no such curve, though single readings can be large; an effect the other way counts as inactive or inconclusive.

Test [1] in a line: A CellTox Green Cytotoxicity Assay to monitor cytotoxicity in HEK293 cells - 32 hour (AID 1224881). Note: nearly all actives have a fitted effect of over 40% in size. The gist of the method:
(§1)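 Read-out: fluorescence of a cell-impermeant cyanine dye staining DNA of dead cells, proportional to cytotoxicity. HEK293, 600 cells/well with reagent, compound (23 nL DMSO) added after 5 h; reads at 0, 8, 16, 24, 32, 40 h.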

Test [2] is described as follows: A CellTox Green Cytotoxicity Assay to monitor cytotoxicity in HepG2 cells - 0 hour (AID 1224882). Note: nearly all actives have a fitted effect of over 35% in size. The procedure, abridged: (§2)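 HepG2, 600 cells/well premixed w/ CellTox Green; 5 h settle, 37 C/5% CO2; pintool cpd add (DMSO); 37 C, 40 h; fluorescence read at 0, 8, 16, 24, 32, 40 h.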
A short description of test [3]: A CellTox Green Cytotoxicity Assay to monitor cytotoxicity in HepG2 cells - 32 hour (AID 1224883). Note: nearly all actives have a fitted effect of over 50% in size. The gist of the method: as §2
Test [4] is described as follows: A CellTox Green Cytotoxicity Assay to monitor cytotoxicity in HEK293 cells - 8 hour (AID 1224884). Note: nearly all actives have a fitted effect of over 35% in size. The procedure, abridged: as §1
Test [5] is described as follows: qHTS RealTime-Glo MT Cell Viability Assay in HepG2 cells - 16 hour (AID 1224885). Note: nearly all actives have a fitted effect of over 50% in size. The gist of the method:
(§3)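 Compound treatment began 5 h after plating HepG2 cells (600/well) with NanoLuc luciferase and prosubstrate. Plates stayed at 37 C for 40 h; luminescence was captured at six time points, 0 h through 40 h.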
Background: In qHTS, concentration-response curves come from the screen itself.

Test [6] can be described thus: qHTS RealTime-Glo MT Cell Viability Assay in HEK293 cells - 24 hour (AID 1224886). Note: top concentration of the series differs between compounds; nearly all actives have a fitted effect of over 50% in size. The gist of the method: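 Quantitative high-throughput screen of the Tox21 10K library in HEK293: cells and RealTime-Glo reagents plated together, compound added at 5 h, luminescence monitored through 40 h at 37 C.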
Test [7] is described as follows: qHTS RealTime-Glo MT Cell Viability Assay in HEK293 cells - 8 hour (AID 1224887). Note: top concentration of the series differs between compounds; nearly all actives have a fitted effect of over 50% in size. The gist of the method:
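Luminescence readout at each listed time point; HEK293, 600 cells/well, RealTime-Glo MT reagent added with cells; compounds pinned (23 nL in DMSO) after 5 h at 37 C; continuous culture at 37 C.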

Test [8] in a line: A CellTox Green Cytotoxicity Assay to monitor cytotoxicity in HEK293 cells - 16 hour (AID 1224888). Note: nearly all actives have a fitted effect of over 35% in size. The gist of the method:
as §1

Test [9] in a line: qHTS RealTime-Glo MT Cell Viability Assay in HepG2 cells - 0 hour (AID 1224889). Note: nearly all actives have a fitted effect of over 50% in size. The procedure, abridged: as §3
Test [10] can be described thus: A CellTox Green Cytotoxicity Assay to monitor cytotoxicity in HepG2 cells - 8 hour (AID 1224890). Note: nearly all actives have a fitted effect of over 45% in size. The gist of the method: as §2
The nature of test [11]: qHTS assay to identify small molecule antagonists of the estrogen receptor alpha (ER-alpha) signaling pathway using the BG1 cell line in the presence of 0.1 nM 17-beta-estradiol - cell viability counter screen (AID 1259241). Note: nearly all actives have a fitted effect of over 40% in size. The procedure, abridged:
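Cytotoxicity counter-screen: live-cell protease activity measured by fluorescence (30 min reagent step) in the same wells. Cells were VM7Luc4E2 with endogenous ER-alpha and ERE-driven luciferase, treated 22 hr at 37C alongside 0.1 nM 17beta-estradiol final.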

The nature of test [12]: qHTS assay to identify small molecule antagonists of the androgen receptor (AR) signaling pathway using the MDA cell line in the presence of 0.5 nM R1881 - cell viability counter screen (AID 1259242). Note: nearly all actives have a fitted effect of over 45% in size. The procedure, abridged:
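Live-cell protease fluorescence, CellTiter-Fluor, 30 min at 37C. Cells: MDA-kb2, 3,000/well, preincubated 5 hr. Compounds plus 0.5 nM R1881 final, 16 hr, 37C, 0% CO2.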

The target in test [13] is Estrogen receptor (Homo sapiens) (UniProt P03372). As to the kind of experiment: qHTS assay to identify small molecule antagonists of the estrogen receptor alpha (ER-alpha) signaling pathway using the BG1 cell line in the presence of 0.1 nM 17-beta-estradiol (AID 1259244). Note: nearly all actives have a fitted effect of over 50% in size. The gist of the method:
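Luminescence after ONE-Glo (30 min, room temperature) measured ERE-luciferase activity in VM7Luc4E2 cells treated 22 h with compound and 0.1 nM final 17beta-estradiol as stimulator.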

Test [14] can be described thus: qHTS assay to identify small molecule phospholipidosis (PLD) inducers (AID 1259344; active = well fitted curve in the direction sought with a large enough effect; an effect the other way counts as inactive or inconclusive). The procedure, abridged: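 Image-based: LipidTOX Red pit count/intensity per well and per cell; HepG2, 24 h compound at 37 C, PFA fixation, Hoechst counterstain.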
Test [15] is described as follows: qHTS assay to identify small molecule HDAC inhibitors (AID 1259364).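 Note: wild-type HCT-116 cells with endogenous class I/II HDAC activity; top concentration of the series differs between compounds; nearly all actives have a fitted effect of over 45% in size.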 The procedure, abridged: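 HCT-116 (wild type), 1,500 cells/well, overnight; compound 2 hr 37C 5% CO2; HDAC-Glo I/II reagent 30 min RT; luminescence readout.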
A short description of test [16]: qHTS assay to identify small molecule HDAC inhibitors - cell viability counter screen (AID 1259365). The gist of the method:
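CellTiter-Glo luminescence (30 min, room temperature) reported viability after a 2 h compound exposure at 37 C. Cells: wild-type HCT-116, 1,500 per well, seeded the night before.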

Test [17] in a line: qHTS assay to identify small molecule agonists of the sonic hedgehog signaling (Shh) pathway - cell viability counter screen (AID 1259366). Note: nearly all actives have a fitted effect of over 50% in size. The gist of the method: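 Cytotoxicity counter screen: CellTiter-Fluor reagent added after 23 h compound exposure, then 1 h at 37C and fluorescence read. Cells were 3T3 Gli1-Luc, seeded 2,000 per well and dosed 4 h post-plating.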
Test [18] can be described thus: qHTS assay to identify small molecule antagonists of the sonic hedgehog signaling (Shh) pathway - cell viability counter screen (AID 1259367). Note: nearly all actives have a fitted effect of over 55% in size. Note: potency is the fitted concentration of half-maximal effect. The gist of the method: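 Tox21 library chemicals were tested on a Gli1-Luc NIH/3T3 clone (2,000 cells/well) stimulated by conditioned medium; viability was quantified as fluorescence from CellTiter-Fluor reagent added at 23 hr.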

A short description of test [19]: qHTS assay to identify small molecule agonists of the sonic hedgehog signaling (Shh) pathway (AID 1259368; calls by dose curve;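 note: NIH/3T3-derived 3T3Gli1-Luc cells carrying a stable Gli1-driven firefly luciferase reporter; series mostly up to about 92 µM; nearly all actives have a fitted effect of over 15% in size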). The gist of the method:
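Read-out: firefly luciferase luminescence from a Gli1 response element reporter stably integrated in NIH/3T3-derived 3T3Gli1-Luc cells, measured 30 min at room temperature after reagent addition. Compound exposure lasted 24 hr at 37 C, 5% CO2.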

The target in test [20] is Androgen receptor (Homo sapiens) (UniProt P10275). The experiment in a line: qHTS assay to identify small molecule antagonists of the androgen receptor (AR) signaling pathway using the MDA cell line in the presence of 0.5 nM R1881 (AID 1259243). Note: nearly all actives have a fitted effect of over 50% in size. The procedure, abridged: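 MDA-kb2, MMTV-luc (AR/GR elements); 3,000 cells/well; cpd + 0.5 nM R1881 final; 16 hr 37C, 0% CO2; ONE-Glo 30 min RT; luminescence.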
Chain of Androgen receptor (Homo sapiens) (P10275 whole entry, looked up): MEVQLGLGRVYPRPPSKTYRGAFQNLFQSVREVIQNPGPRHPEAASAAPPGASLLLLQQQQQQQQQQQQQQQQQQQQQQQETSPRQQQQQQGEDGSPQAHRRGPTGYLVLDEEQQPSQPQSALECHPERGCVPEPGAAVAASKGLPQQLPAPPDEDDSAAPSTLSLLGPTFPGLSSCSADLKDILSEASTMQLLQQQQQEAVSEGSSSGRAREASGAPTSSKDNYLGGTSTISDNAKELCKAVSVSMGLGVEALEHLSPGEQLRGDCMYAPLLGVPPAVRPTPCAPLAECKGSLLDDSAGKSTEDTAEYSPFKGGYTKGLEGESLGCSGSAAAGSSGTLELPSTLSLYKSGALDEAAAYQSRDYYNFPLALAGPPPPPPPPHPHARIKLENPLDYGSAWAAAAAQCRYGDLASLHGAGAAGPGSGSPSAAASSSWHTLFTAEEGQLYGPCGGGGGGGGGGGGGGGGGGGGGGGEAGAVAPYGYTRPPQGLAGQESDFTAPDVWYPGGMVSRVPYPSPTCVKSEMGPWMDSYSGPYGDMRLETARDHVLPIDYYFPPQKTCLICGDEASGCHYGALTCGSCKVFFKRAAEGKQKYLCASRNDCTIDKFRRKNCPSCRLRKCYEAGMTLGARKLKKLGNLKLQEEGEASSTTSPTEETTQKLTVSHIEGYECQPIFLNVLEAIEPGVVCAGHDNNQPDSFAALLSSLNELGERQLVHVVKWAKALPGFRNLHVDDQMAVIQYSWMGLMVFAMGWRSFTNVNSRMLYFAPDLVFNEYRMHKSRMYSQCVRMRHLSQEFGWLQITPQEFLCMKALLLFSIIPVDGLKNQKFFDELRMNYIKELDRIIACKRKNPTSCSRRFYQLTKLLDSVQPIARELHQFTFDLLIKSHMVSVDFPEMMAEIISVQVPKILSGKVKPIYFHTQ

Chain of Estrogen receptor (Homo sapiens) (P03372 whole entry, looked up): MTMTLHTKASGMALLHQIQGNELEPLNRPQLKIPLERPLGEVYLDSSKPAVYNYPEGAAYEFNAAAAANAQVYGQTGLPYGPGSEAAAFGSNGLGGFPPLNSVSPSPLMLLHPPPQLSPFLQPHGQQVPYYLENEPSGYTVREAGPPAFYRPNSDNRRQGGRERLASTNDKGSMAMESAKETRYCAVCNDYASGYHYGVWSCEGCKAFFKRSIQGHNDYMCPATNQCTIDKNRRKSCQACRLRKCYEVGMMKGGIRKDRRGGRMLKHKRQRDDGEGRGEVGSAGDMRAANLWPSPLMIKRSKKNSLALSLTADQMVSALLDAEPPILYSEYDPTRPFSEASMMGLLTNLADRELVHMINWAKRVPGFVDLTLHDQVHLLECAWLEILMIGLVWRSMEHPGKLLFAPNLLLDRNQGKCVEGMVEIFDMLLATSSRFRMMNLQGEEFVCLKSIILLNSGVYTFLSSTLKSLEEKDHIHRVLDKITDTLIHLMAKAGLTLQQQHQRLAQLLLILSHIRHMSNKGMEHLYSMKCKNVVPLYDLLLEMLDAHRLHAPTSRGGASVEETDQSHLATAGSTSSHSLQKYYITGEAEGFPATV

For `CC(C)NCC(O)c1ccc(N)c(C#N)c1` (stereo not drawn), the Potency entry in test [1], in test [3], in [4], in test [5], in test [6] and in test [7] was “inactive” each time. Besides, the Potency entry in test [8], in test [9], in test [10], in test [13], in [15] and in test [17] was “inactive” throughout. For the same compound, in test [18], the Potency result is “inactive”. Besides, the compound was classed as inactive in test [2], in [11], in [12], in [14], in test [16] and in test [19].

Turning to `ClC(Cl)(Cl)C(Cl)(Cl)Cl`, the Potency entry in test [1], in test [3], in [4], in [5], in test [6] and in test [7] was “inactive” each time. The Potency result in test [8], in test [9], in [10], in test [13], in test [15] and in [17] was “inactive” throughout. Moreover, the Potency result in [18] was “inactive”. Besides, the outcome in test [2], in test [11], in test [12], in test [16] and in test [19] was inactive.

In the case of `CCC1(c2ccccc2)C(=O)N=C(O)NC1=O` (stereo not drawn), the Potency entry in test [1], in [3], in [4], in test [5], in test [6] and in [7] was “inactive” each time. Also, the Potency result in test [8], in test [9], in test [10], in test [13], in test [15] and in test [17] was “inactive” each time. Further, in test [18], the Potency result was “inactive”. Besides, the compound was classed as inactive in test [2], in test [11], in test [12] and in test [19].

Consider `COc1cc(OC)nc(Sc2cccc(Cl)c2C(=O)O)n1`, for which the Potency result in test [1], in test [3], in test [4], in test [5], in test [6] and in test [7] was “inactive” in each case. The Potency result in test [8], in [9], in test [10], in test [15], in test [17] and in test [18] was “inactive” throughout. The compound was called inactive in test [2], in [11], in test [12], in [16] and in [19].

With `CC(C)CC#N`, the Potency result in test [1], in test [3], in test [4], in [5], in test [6] and in [7] was “inactive” throughout. Further, the Potency result in test [8], in [9], in test [10], in test [20], in [13] and in test [15] was “inactive” in each case. Besides, the compound was called inactive in test [2], in [11], in test [12], in [16] and in test [19]. In test [18], the Potency was 27.9 µM (active).

Turning to `CCCCCCI`, the Potency entry in [1], in test [3], in [4], in test [5], in test [6] and in test [7] was “inactive” throughout. Besides, the Potency result in test [8], in test [9], in test [10], in [20], in test [13] and in test [15] was “inactive” in each case. In addition, in test [17], the Potency entry is “inactive”. Also, the call in test [2], in [11], in test [12], in [16] and in test [19] was inactive.

As for `O=C(Nc1ccccc1)c1ccccc1I`, the Potency result in [1], in [3], in [4], in [5], in [6] and in [7] was “inactive” each time. Also, the Potency entry in [8], in test [9], in test [10], in test [20], in [13] and in [17] was “inactive” in each case. In addition, the call in test [2], in test [11], in test [12], in test [16] and in test [19] was inactive.

Turning to `CC(CCc1ccccc1)NC(C)C(O)c1ccc(O)cc1` (stereo not drawn), the Potency entry in test [1], in test [3], in [4], in [5], in test [6] and in test [7] was “inactive” each time. For the same compound, the Potency entry in test [8], in test [9], in test [10], in test [13], in test [15] and in test [17] was “inactive” in each case. For the same compound, the Potency result in test [18] is “inactive”. In addition, the compound was called inactive in [2], in test [11], in [12], in [14], in test [16] and in test [19].
